Screening results: PubChem, National Center for Advancing Translational Sciences (NCATS)
This is a sample that favours compounds with a hit; in the whole collection about 3.2% have one here.
BRCA1 expr up: increases BRCA1 expression; Potency, µM (series often up to 46.1 µM), most hits filed as activators; 380,000 compounds, 1.1% hits; MCF7-BRCA1-FFLuc reporter, luminescence, 48 h; response scale: scaled: vehicle 0%, 10 µM genistein 100%; also: nearly all actives have a fitted effect of over 80% in size
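Luminescence from a BRCA1-driven firefly luciferase in MCF7 cells was the read-out, taken 15 min after substrate addition following 48 h compound exposure at 37 °C. Data were normalized to a 10 microM genistein control and DMSO vehicle.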
IL-2 act: activates IL-2 in a cell-based reporter assay; activation, % (series mostly up to about 46 µM); IL-2 activation reporter assay, cell-based qHTS; stimulated with anti-CD3/CD4/CD28 beads; in transgenic mouse T cells; 360,000 compounds, 0.065% hits; in the data active = activation above about 50%; inconclusive = mostly about 30% to 49%
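EGFP and DsRed fluorescence is measured by plate cytometry in unstimulated transgenic mouse T cells exposed to compound for 60 minutes, then stimulated 18 hours at 37 degrees C with anti-CD3/anti-CD4 beads plus anti-CD28.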
A549 viability: kills or reduces viability of A549 cells in Nrf2 counter-screen; A549 ARE-Fluc cells, CellTiter-Fluor viability, 18-24 h; Potency, µM (series often up to 46 µM), usual class: inhibitors; 390,000 compounds, 0.16% hits
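A549 ARE-Fluc cells in 5% FBS OPTI-MEM, 5000 cells/well, rested 2 h then exposed to compounds in concentration-response for 18-24 h at 37 °C. Viability by CellTiter-Fluor fluorescence (Ex 405/Em 525) after 30 min; luciferase luminescence (BugLite, 15 min, RT) read afterwards.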
p53 reactivator: re-activators of mutant p53; H1299 p53-A138V BP100-luciferase reporter, luminescence, 24 h; 320,000 compounds, 0.063% hits; AID 504706; Potency, µM (series often up to 92.2 µM), actives largely listed as activators; also: nearly all actives have a fitted effect of over 45% in size
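p53-null H1299 cells stably carrying temperature-sensitive p53-A138V and a BP100-luciferase reporter were pinned with compounds (4-point, 1:5 series) and held 24 hrs at 37 deg C. Luminescence was read 10 min after detection reagent.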
Nrf2 block: Nrf2 pathway inhibition. A549 ARE-Fluc reporter, luciferase luminescence, 18-24 h. Potency, µM (titrated, usually from 46 µM), usual class: inhibitors. 360,000 compounds, 2.1% hits; also: nearly all actives have a fitted effect of over 60% in size
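Concentration-response testing used A549 ARE_Fluc cells at 5000 cells/well. Following an 18-24 h compound incubation, viability was read by fluorescence (Ex 405/Em 525) and luciferase output by luminescence.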
Nrf2 activator: Nrf2 pathway activation | 410,000 compounds, 0.31% hits | AREc32 ARE-luciferase reporter (MCF7-derived line), luminescence, 24 h | Potency, µM (top dose mostly 46.1 µM), actives largely listed as activators | AID 624171; also: nearly all actives have a fitted effect of over 65% in size
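Luciferase luminescence (Steady-Glo, 30 min at room temperature) served as the read-out of ARE activation in AREc32 cells treated with compounds for 24 hr at 37 deg C.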
Hits are given with their value; - = inactive; ? = inconclusive; . = no result given. Unless noted, calls follow the shape of the dose curve; as a rule, active = well fitted curve in the direction sought with a large enough effect; inconclusive = small, poorly fitted or top-dose-only effect, or another doubt; inactive = no such curve, though single readings can be large; an effect the other way counts as inactive or inconclusive.

SMILES | BRCA1 expr up | IL-2 act | A549 viability | p53 reactivator | Nrf2 block | Nrf2 activator
Cc1c(C(=O)NC2CCC(C)CC2)oc2ccccc12 (centres undefined) | 5µM | - | - | ? | ? | -
N#Cc1ccc2sn(-c3ccccc3)c(=O)c2c1 | 11.2µM | - | . | . | . | -
O=C(c1cc(-c2ccccc2O)on1)N1CCc2ccccc2C1 | 10µM | - | - | ? | - | -
CC(C)c1ccc(NC(=O)c2cnc3sc(N4CCCC4)nn3c2=O)cc1 | . | . | - | . | 2.3µM | -
C=C(C)CSc1nnc(-c2cccc(Cl)c2)n1N | 13µM | - | . | - | - | -
O=C(NCCOc1ccccc1)c1ccccc1Cl | ? | - | - | - | ? | -
O=C(CNC(=O)c1cccs1)OCc1ccc(Br)cc1 | - | - | - | - | - | -
Cc1ccc(C(=O)Cn2cnc3ccccc3c2=O)cc1C | 4.5µM | - | - | . | ? | -
N/C(=N\OC(=O)c1csnn1)c1ccc(C(F)(F)F)cc1 | 11µM | - | - | - | - | -
CCCCN(CCCC)CCNC(=O)c1cc(-c2cccnc2)nc2ccc(S(=O)(=O)N3CCC(C)CC3)cc12 | . | . | - | . | . | -
CCCCNC(=O)C1C(c2ccc(C(F)(F)F)cc2)=Nc2ccccc2N1C(C)=O (centres undefined) | . | - | . | . | . | .
CC(C)CC(=O)Nc1ccc2c(c1)OCO2 | - | - | - | - | ? | -
O=S(=O)(c1cccc(Br)c1)N1CCN(c2ccnc3cc(Cl)ccc23)CC1 | - | - | ? | - | ? | -
COc1ccc(N(C(=O)COc2ccc(Br)cc2)S(=O)(=O)c2ccc(C)cc2)cc1 | . | . | - | . | - | -
O=C(NCc1ccc2c(c1)OCO2)Nc1ccc(F)cc1 | 10µM | - | - | - | - | -
CCc1ccc(OCc2nnc(-c3ccccc3Br)o2)cc1 | - | - | - | - | - | -
CCn1c(CNc2ccc(Cl)cc2)nnc1SCc1ccc(Cl)cc1 | - | - | ? | - | 23.1µM | -
COc1ccc(-c2noc(CCC(=O)NC3CCCCC3)n2)cc1 | - | - | - | - | 16.4µM | -
COc1ccc(CNC(=O)c2ccc3c(=O)n4c(nc3c2)CCCCC4)cc1OC | - | - | - | - | 6.5µM | -
O=C(Cc1ccccc1)Nc1ccc(CN2CCOCC2)cc1 | 10µM | - | - | ? | - | -
CSCCC(c1nc2ccccc2[nH]1)n1c(=O)c(-c2ccco2)nc2ccccc21 (centres undefined) | . | - | . | . | . | .
CCOCCCNc1ccc(-c2ccccc2)nn1 | 2.8µM | - | - | ? | . | -
Cn1cc(C(=O)O)c(=O)c2cc(S(=O)(=O)N3CCCCC3)ccc21 | . | . | - | . | . | -
CCCCCCCCN1C(=O)[C@H](CC(=O)N2CCC(c3ccccc3)CC2)C[C@@]2(C(=O)OC)CC(C)(C)CC=C12 | . | - | . | . | . | .
COc1ccc(/C=C2\SC(=N)N(c3nccs3)C2=O)cc1OC | - | - | - | ? | ? | ?
SMILES | BRCA1 expr up | IL-2 act | A549 viability | p53 reactivator | Nrf2 block | Nrf2 activator
O=C(Nc1ccccc1)C(Cl)C(=O)c1ccccc1 (centres undefined) | - | - | - | - | - | 14.1µM
Cc1nn(C)c(Cl)c1S(=O)(=O)N(Cc1ccco1)c1ncnc2nc[nH]c12 | - | . | - | . | - | .
CCN(C(=O)c1ccccc1F)c1nc(-c2ccc(OC)cc2)cs1 | 7.9µM | - | - | - | - | -
CCCOc1ccc(C(=O)Nc2ccc3nn(-c4ccc(OC)c(Cl)c4)nc3c2)cc1 | . | . | - | . | - | -
CCCN1CNc2c(c(=O)[nH]c(=O)n2CCc2ccc(OC)c(OC)c2)C1 | - | . | - | . | - | .
COc1ccc(CCNC(=O)c2cccn2C)cc1 | 2.82µM | - | - | - | ? | -
Cc1c(C(=O)NCCN(C)C)sc2nc3n(c(=O)c12)CCC3 | . | . | - | . | - | -
CCOc1ccccc1NC(=O)Cn1c(=O)oc2cc(S(=O)(=O)NCc3ccccc3)ccc21 | . | . | - | . | . | -
